Experiment [1] has as its system XIP peptide (Xip251-270) binding. Briefly: XIP fragment 251-270 binding compounds – biochemical, small-molecule microarray, fluorescence 635/667 nm, 0.1 µg/mL protein, primary screen (AID 1182). The note with it: fluorescent protein binding, 635 nm, higher = more signal, called active from +8 up or from −8 down.
For experiment [2], the system named is XIP peptide (Xip251-270). As to the kind of experiment: compounds binding XIP fragment 251-270 – biochemical, small-molecule microarray, fluorescence 635/667 nm, 0.5 µg/mL protein, primary screen (AID 1183). To be noted: fluorescence 635 nm, higher = more signal.
Experiment [3] is described as follows: blood-stage malaria parasite viability loss – strain 3D7, DAPI fluorescence, 100 nL, primary screen (AID 1184).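 Also: parasites grown inside human red blood cells in medium with human serum.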 The note with it: P. falciparum 3D7 growth, 3 d, higher = more signal.
Experiment [4] has as its target Homeobox protein Hox-A13 (Mus musculus) (UniProt Q62424). Briefly: disruptors of Hoxa13 oligonucleotide interaction – biochemical, fluorescence polarization, labeled oligonucleotide, primary screen (AID 1185). To be noted: Hoxa13:DNA binding, 15 min, higher = more signal, called active from +8 up or from −8 down.
Experiment [5] is described as follows: blockers of DNA damage checkpoint Chk1 activation – imaging, HeLa, hydroxyurea, phospho-Chk1 antibody, percent positive cells, primary screen (AID 1186). To be noted: hydroxyurea-induced phospho-Chk1 immunofluorescence imaging, higher = more signal.
Experiment [6] can be described thus: blockers of DNA damage checkpoint Chk1 activation – imaging, HeLa, hydroxyurea, phospho-Chk1 nuclear intensity, primary screen (AID 1187). The note with it: hydroxyurea-induced phospho-Chk1 immunofluorescence imaging, higher = more signal.

Each structure is given as a SMILES string. Activity calls are given as the source filed them. Unless noted, no rule for the calls is given here.

Homeobox protein Hox-A13 (Mus musculus), sequence (Q62424 whole entry, looked up): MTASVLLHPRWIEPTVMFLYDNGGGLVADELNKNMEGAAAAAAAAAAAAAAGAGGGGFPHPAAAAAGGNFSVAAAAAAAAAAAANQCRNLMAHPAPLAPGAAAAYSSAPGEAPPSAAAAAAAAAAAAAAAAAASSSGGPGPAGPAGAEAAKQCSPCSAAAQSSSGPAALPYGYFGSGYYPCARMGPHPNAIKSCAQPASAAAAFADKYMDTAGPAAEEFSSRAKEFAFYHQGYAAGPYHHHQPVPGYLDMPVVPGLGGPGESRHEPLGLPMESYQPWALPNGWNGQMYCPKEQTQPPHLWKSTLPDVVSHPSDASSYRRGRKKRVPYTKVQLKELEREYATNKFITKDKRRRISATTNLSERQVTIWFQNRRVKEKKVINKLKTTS

Consider `C=CC[C@]1(C(=O)OC)N=C(c2ccc(OCCCO)cc2)O[C@H]1c1ccccc1CN=[N+]=[N-]`, for which the composite z-score in experiment [1] was -0.127 (inactive); in experiment [2] it was -0.239. Besides, the z-score in experiment [3] is -2.35; in experiment [4], -1.99 (inactive); in experiment [5] it was -0.0854 (inactive); in experiment [6], 0.137 (inactive).
In the case of `C=CC(=O)O[C@@H](Cc1ccccc1)[C@H]1C2C=CCCC=C2CN1Cc1cccc(Cl)c1` (some centres not stated), the composite z-score was -0.244 (inactive) in experiment [1] and -2.01 in experiment [2]. The z-score was -0.0093 in experiment [3], -3.7 (inactive) in experiment [4], 0.171 (inactive) in experiment [5] and 0.304 (inactive) in experiment [6].
For the molecule `C=CCNC(=O)[C@H]1[C@@H]2C(=O)O[C@@H](c3ccccc3)[C@@H](c3ccccc3)N2[C@@H](c2ccccc2OCCO)[C@]12C(=O)N(C(=O)OCCOC)c1ccc(C#CCNC(N)=O)cc12`, the composite z-score was 0.854 (inactive) in experiment [1] and 0.822 in experiment [2]. Besides, the z-score in experiment [3] is -1.87; in experiment [4], -1.33 (inactive); in experiment [5] it was -0.267 (inactive); in experiment [6] it was -0.261 (inactive).
For the molecule `C=C(COC)/C(=C/C[C@H](OC(C)=O)c1ccc(OCCO)cc1)c1cnc2ccccc2c1`, the results for the composite z-score in experiment [1] and in experiment [2] were 0.878 (inactive) and 0.0356, respectively. The z-score in experiment [3] is -3.08; in experiment [4], -3.6 (inactive); in experiment [5], -0.619 (inactive); in experiment [6], -0.632 (inactive).
For `O=C/C=C/c1ccc(/C=C/c2ccccc2)cc1`, the results for the composite z-score in experiment [1] and in experiment [2] were -0.837 (inactive) and -0.443, respectively. Besides, the z-score in experiment [3] is 3.9; in experiment [4], 0.0626 (inactive); in experiment [5], 0.144 (inactive); in experiment [6], 0.848 (inactive).
On to `CC(=O)NCCCC[C@@H]1NC(=O)[C@@H]2C[C@H](C(=O)NCc3ccc(F)cc3)[C@H](c3cccc(OCCO)c3)N2C1=O`, for which the values for the composite z-score in experiment [1] and in experiment [2] were 0.356 (inactive) and 0.117, respectively. Also, the z-score in experiment [3] was 0.447; in experiment [4] it was -4.11 (inactive); in experiment [5] it was 0.676 (inactive); in experiment [6] it was 0.312 (inactive).
Consider `[N-]=[N+]=NCc1ccccc1C[C@@]1(C(=O)N2CCOCC2)N=C(c2ccc(OCCCO)cc2)O[C@@H]1c1ccccc1N=[N+]=[N-]`, for which the composite z-score was 1.4 (inactive) in experiment [1] and 0.711 in experiment [2]. For the same molecule, the z-score was -1.98 in experiment [3], -0.217 (inactive) in experiment [4], -0.269 (inactive) in experiment [5] and 0.0427 (inactive) in experiment [6].
With `C[C@H]1NC(=O)[C@@H](C)NC(=O)[C@@]23C(=O)N[C@@H](Cc4ccccc4)C2[C@H](C)[C@@]2(C)O[C@H]2C3/C=C/C/C=C\CNC1=O` (some centres not stated), the composite z-score was 0.378 (inactive) in experiment [1] and -0.166 in experiment [2]. Moreover, the z-score in experiment [3] is -0.428; in experiment [4], -3.98 (inactive); in experiment [5], -0.318 (inactive); in experiment [6], 0.412 (inactive).
As for `COc1ccc(NN2C(C(O)c3cc(OC)c(OC)c(OC)c3)C=CC3C(=O)N(C4CCCCC4)C(=O)C32)cc1` (configuration not stated), the results for the composite z-score in experiment [1] and in experiment [2] were -0.0682 (inactive) and 0.758, respectively. In addition, the z-score was -1.11 in experiment [3], -4.58 (inactive) in experiment [4], 0.071 (inactive) in experiment [5] and -0.378 (inactive) in experiment [6].
On to `Cc1ccc(S[C@]2(C(=O)O)CC(=O)N(Cc3ccccc3)[C@@H]2c2ccc(CO)cc2)cc1`, for which the composite z-score in experiment [1] was -0.242 (inactive); in experiment [2], -0.655. For the same molecule, the z-score in experiment [3] is -0.254; in experiment [4], -2.96 (inactive); in experiment [5], -0.947 (inactive); in experiment [6], -1.23 (inactive).
`CCCCCCc1nc(C2CC2)c(C)c2c1[Si](C(C)C)(C(C)C)OC2`: the composite z-score in experiment [1] is -0.0485 (inactive); in experiment [2] it was -0.462. In addition, the z-score is -2.41 in experiment [3], 2.65 (inactive) in experiment [4], -0.53 (inactive) in experiment [5] and -0.23 (inactive) in experiment [6].
Take `C=C[C@H](OC)[C@@H](OC(=O)Nc1ccc(SC)cc1)c1ccc(OC)c(O)c1`: the values for the composite z-score in experiment [1] and in experiment [2] were 0.241 (inactive) and 0.0001, respectively. For the same molecule, the z-score was -0.549 in experiment [3], -2.82 (inactive) in experiment [4], -0.439 (inactive) in experiment [5] and 0.136 (inactive) in experiment [6].
As to `COC(=O)Cn1c(C(=O)N2CCCC2)cc2c1C[C@H]1CN(C(=O)c3ccccc3)[C@@](Cc3ccc(OC)cc3)(C(=O)OC)[C@@H]21`, the composite z-score in experiment [1] was 0.516 (inactive); in experiment [2] it was 0.518. The z-score is -1.48 in experiment [3], -3.21 (inactive) in experiment [4], 0.847 (inactive) in experiment [5] and 0.487 (inactive) in experiment [6].
In the case of `CC(=O)NCCCC[C@@H]1NC(=O)[C@H]2C[C@@H](C(=O)NCCCCCCN(C)C)[C@@H](c3cccc(OCCO)c3)N2C1=O`, the composite z-score in experiment [1] was 2.96 (inactive); in experiment [2] it was 0.882. Besides, the z-score was -0.0473 in experiment [3], -2.84 (inactive) in experiment [4], 0.181 (inactive) in experiment [5] and 0.733 (inactive) in experiment [6].
For the molecule `C=CC[C@]1(C(=O)O)N=C(c2ccc(OCCCO)cc2)O[C@H]1c1ccccc1N=[N+]=[N-]`, the composite z-score in experiment [1] is 0.718 (inactive); in experiment [2] it was -0.519. In addition, the z-score in experiment [3] is -1.3; in experiment [4], -5.25 (inactive); in experiment [5], -0.0145 (inactive); in experiment [6], 0.144 (inactive).
Turning to `COC(=O)[C@@]1(Cc2ccccc2CN=[N+]=[N-])N=C(c2ccc(OCCCO)cc2)O[C@H]1c1ccccc1N=[N+]=[N-]`, the composite z-score in experiment [1] is 0.413 (inactive); in experiment [2], 0.653. Further, the z-score was -1.94 in experiment [3], 0.683 (inactive) in experiment [4], 0.0586 (inactive) in experiment [5] and 0.0586 (inactive) in experiment [6].
`CCOC(=O)C[C@H]1[C@H](OC(=O)c2ccccc2-c2ccccc2)[C@@H](NC(=O)c2ccc(-c3ccccc3)cc2)c2cc(OCCCO)ccc2N1C(=O)Cc1ccc(OC)cc1`: the composite z-score in experiment [1] was 0.617 (inactive); in experiment [2], 0.222. The z-score in experiment [3] was 0.561; in experiment [4], -2.32 (inactive); in experiment [5], 0.663 (inactive); in experiment [6], 0.241 (inactive).
